Measurements: PubChem BioAssay (EPA / NIEHS)
Inconclusive results are not listed. Activity calls are given as the source filed them. Rule for the calls: active = hit-call score of the fitted dose curve at least 0.9, where 1 is the maximum; inconclusive = response in the unintended direction; inactive = score below 0.9.

Target: human Retinoic Acid Receptor gamma (RARg), RARG (gene 5916) (UniProt P13631)
Experiment: ATG_RARg_TRANS: Attagene TRANS-FACTORIAL HepG2 Assay for human Retinoic Acid Receptor gamma (RARg) (AID 2283009)
Description: ATG_TRANS is a cell-based, multiplexed-readout assay that uses HepG2, a human liver cell line, with measurements taken at 24 hours after chemical dosing in a 24-well plate.ATG_RARg_TRANS is one of 30 assay component(s) measured or calculated from the ATG_TRANS assay. It is designed to make measurements of mRNA induction, a form of inducible reporter, as detected with fluorescence intensity signals by Reverse transcription polymerase chain reaction (RT-PCR) and Capillary electrophoresis technology.Data from the assay component ATG_RARg_TRANS was analyzed into 1 assay endpoint. This assay endpoint, ATG_RARg_TRANS, was analyzed in the positive analysis fitting direction relative to DMSO as the negative control and baseline of activity. Using a type of inducible reporter, measures of mRNA for gain-of-signal activity can be used to understand the reporter gene at the transcription factor-level as they relate to the gene RARG. Furthermore, this assay endpoint can be referred to as a primary readout, because this assay has produced multiple assay endpoints where this one serves a reporter gene function. To generalize the intended target to other relatable targets, this assay endpoint is annotated to the nuclear receptor intended target family, where the subfamily is non-steroidal.
Human liver HepG2 cells are transiently transfected with multiple reporter transcription units (MRTUs) in 6-well plates using FuGene 6 reagent (Roche; 3 ml FuGene/1 mg DNA). The MRTU constructs are regulated by a cis-regulating element (promoter). […] A major difference between the CIS and TRANS system is that in CIS activities of endogenous TFs are measured, whereas the TRANS assay evaluates changes in activities of exogenous, chimeric NR-Gal4 proteins. […] At the end of 24 hour incubation, total RNA was isolated using TriZol reagent (Invitrogen). The isolated RNA is then reverse-transcribed using oligo(dT) primer and Mo-MLV reverse transcriptase (Invitrogen) with DNAse I (Ambion) treatment for 30 min. The one-tenth of the produced cDNA was amplified by PCR using Taq DNA polymerase (Invitrogen) and two reporter sequence-specific primers. The PCR products were fluorescently labeled by primer extension with 6-arboxyfluorescein (6-FAM) 5'-labeled reporter sequence-specific primer (2 min at 95 C, 20 s at 68 C and 10 min at 72 C) and these products were digested with 5U of HpaI (New England Biolabs) for 2h at 37 C. […] The raw capillary electrophoresis data was processed using Attagraph software (Attagene).

human Retinoic Acid Receptor gamma (RARg), RARG (gene 5916), sequence (P13631 whole entry, looked up): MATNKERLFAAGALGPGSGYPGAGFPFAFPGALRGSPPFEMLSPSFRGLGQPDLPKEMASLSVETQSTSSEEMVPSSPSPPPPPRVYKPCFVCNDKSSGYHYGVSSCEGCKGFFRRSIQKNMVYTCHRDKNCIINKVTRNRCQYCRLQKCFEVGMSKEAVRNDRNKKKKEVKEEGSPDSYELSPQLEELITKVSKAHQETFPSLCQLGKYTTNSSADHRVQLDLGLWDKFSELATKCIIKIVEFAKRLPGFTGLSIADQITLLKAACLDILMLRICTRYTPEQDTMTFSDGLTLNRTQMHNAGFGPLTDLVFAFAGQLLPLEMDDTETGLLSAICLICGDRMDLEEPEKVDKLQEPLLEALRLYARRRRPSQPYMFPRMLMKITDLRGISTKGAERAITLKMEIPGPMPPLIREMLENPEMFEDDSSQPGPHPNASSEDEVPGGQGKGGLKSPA

SMILES	outcome
CCCCCCCCCCCC(=O)Cl	inactive
C=C(C)CCCC	inactive
CO[Si](C)(CCC(F)(F)C(F)(F)C(F)(F)C(F)(F)C(F)(F)C(F)(F)F)OC	inactive
O=C(c1ccccc1)c1ccc(O)cc1O	inactive
O=S(=O)(Cl)C(F)(F)C(F)(F)C(F)(F)C(F)(F)C(F)(F)C(F)(F)C(F)(F)C(F)(F)F	inactive
O=C(Cl)C(F)(F)C(F)(F)C(F)(F)C(F)(F)C(F)(F)C(F)(F)C(F)(F)F	inactive
OCC1CCCO1 (stereo not given)	inactive
O=C(O)C(F)(F)C(F)(F)C(F)(F)C(=O)O	inactive
OCCCCC(F)(F)C(F)(F)C(F)(F)C(F)(F)F	inactive
Oc1ccc(C2(c3ccc(O)c(C4CCCCC4)c3)CCCCC2)cc1C1CCCCC1	inactive
CCOCOCC	inactive
C[Si](C)O[Si](C)C	inactive
Oc1ccc2c(c1)CCC2	inactive
OCC(O)CC(F)(F)C(F)(F)C(F)(F)C(F)(F)C(F)(F)C(F)(F)C(F)(F)C(F)(F)F (stereo not given)	inactive
Cc1cc(O)c(C(C)(C)C)cc1C(C)(C)C	inactive
N#CCCOCCC#N	inactive
CC1CCCCC1	inactive
CCOC(=O)CC(=O)C(F)(F)C(F)(F)F	inactive
O=C1c2c(O)ccc(Nc3ccc(CCO)cc3)c2C(=O)c2c([N+](=O)[O-])ccc(O)c21	inactive
O=C1c2ccccc2C(=O)c2c(Cl)cccc21	inactive

SMILES	outcome
Cc1cc(=O)[nH]c(C(C)C)n1	inactive
CCN(CCO)S(=O)(=O)C(F)(F)C(F)(F)C(F)(F)C(F)(F)C(F)(F)C(F)(F)C(F)(F)C(F)(F)F	inactive
CCOCN(C(=O)CS(=O)(=O)O)c1c(C)cccc1CC	inactive
O=C(O)C(F)(F)C(F)(F)C(F)(F)OC(F)(C(F)(F)F)C(F)(F)F	inactive
C=CC(=O)OCC(F)(F)C(F)(F)C(F)(F)COC(=O)C=C	inactive
COCCOCCC[Si](C)(O[Si](C)(C)C)O[Si](C)(C)C	inactive
OCCCc1cccnc1	inactive
CCC(C)CO (stereo not given)	inactive
CCn1c2ccccc2c2ccccc21	inactive
Nc1cccnc1N	inactive
OCCC(O)CO (stereo not given)	inactive
CC(O)C#CC(C)O (stereo not given)	inactive
Cc1ccc(S(=O)(=O)C(I)I)cc1	inactive
CC(=O)CCC(C)C	inactive
CC(C)(C)C(=O)C1C(=O)c2ccccc2C1=O	inactive
CC1=CCC2C(=O)OC(=O)C2C1 (stereo not given)	inactive
CCCCCCCC/C=C\CCCCCCCC(=O)N(C)CC(=O)O	inactive
CSc1ccc(O)cc1C	inactive
Nc1c(Br)cc([N+](=O)[O-])cc1Br	inactive
CN(N=O)C(=O)N[C@@H]1[C@@H](O)[C@H](O)[C@@H](CO)O[C@@H]1O	inactive
